The values below come from PubChem BioAssay (NCI).

Among the test systems are NCI-H23 lung; NCI-H226 lung; NCI-H322M lung; HOP-62 NSCLC; NCI-H460 lung; HOP-92 NSCLC; A549/ATCC NSCLC; 786-0 renal; COLO 205 colon; DU-145 prostate; K-562 leukemia; MALME-3M melanoma; MDA-MB-231 breast; SF-268 CNS; SF-295 CNS; SF-539 CNS; UACC-257 melanoma; M14 melanoma; NCI-H522 lung; RXF 393 renal.
Assay in all cases: NCI-60 one-dose screen, 48 h (100 = growth as untreated, 0 = no growth, -100 = all killed)
What all share (conditions): 10 µM

The panel holds about 83,000 compounds, 20% with a hit somewhere; the sample as a whole holds those more often.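 Step 1: grow cells in 96-well plates. Step 2: add test compound at a single concentration. Step 3: incubate 48 h. Step 4: record percent growth.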 Values without a mark were called inactive. The source made the active and inactive calls. Rule for the calls: active = growth percent below 10; inactive = the rest.

As for `O=C(CSc1nnc(-c2c[nH]c3ccccc23)n1-c1ccccc1)Nc1ccc(C(=O)/C=C/c2ccccc2Cl)cc1`, the growth in the experiment with NCI-H23 lung was 36.1%; with NCI-H226 lung, 75.6%; in the experiment with NCI-H322M lung, 97.3%; in the experiment with HOP-62 NSCLC, 91.9%; in the experiment on NCI-H460 lung, 89%; in the experiment on HOP-92 NSCLC, 96.5%. Also, the growth in the experiment on A549/ATCC NSCLC was 91.1%; in the experiment with 786-0 renal, 103%; in the experiment on COLO 205 colon it was 96.2%; in the experiment on DU-145 prostate, 82%; in the experiment with K-562 leukemia it was 55.9%; with MALME-3M melanoma, 64.6%. Also, the growth with MDA-MB-231 breast was 78%; in the experiment with SF-268 CNS it was 66.5%; in the experiment on SF-295 CNS it was 72%; in the experiment on SF-539 CNS, 42.6%; in the experiment with UACC-257 melanoma, 107%; with M14 melanoma, 87.7%.
As to `O=C(CSc1nnc(-c2c[nH]c3ccccc23)n1-c1ccccc1)Nc1ccc(C(=O)/C=C/c2ccc(Cl)cc2)cc1`, the growth with NCI-H23 lung was 61.5%; in the experiment on NCI-H226 lung, 74.8%; in the experiment on NCI-H322M lung, 89%; with HOP-62 NSCLC, 85.8%; with NCI-H460 lung, 88.2%; with HOP-92 NSCLC, 87.3%. In addition, the growth in the experiment on NCI-H522 lung is 76.8%; in the experiment with A549/ATCC NSCLC, 79.3%; with 786-0 renal, 93.6%; in the experiment with DU-145 prostate, 79.7%; in the experiment with K-562 leukemia, 59.4%; in the experiment on MALME-3M melanoma, 61.6%. For the same molecule, the growth is 79.3% in the experiment with MDA-MB-231 breast; 56.9% in the experiment on SF-268 CNS; 65.3% in the experiment with SF-295 CNS; 63.9% with SF-539 CNS; 104% in the experiment on UACC-257 melanoma; 81.8% with M14 melanoma.
With `C=CC(=O)Nc1nc(-c2cccc(NS(=O)(=O)c3cccc4c(N(C)C)cccc34)c2)cs1`, the growth in the experiment with NCI-H23 lung was -3.14% (active); in the experiment on NCI-H226 lung, 6.89% (active); in the experiment with NCI-H322M lung, 56.2%; in the experiment with HOP-62 NSCLC it was 31.2%; in the experiment with NCI-H460 lung it was -32.8% (active); in the experiment with HOP-92 NSCLC, -49.2% (active). Further, the growth in the experiment with A549/ATCC NSCLC was 19.3%; in the experiment on 786-0 renal, -82.5% (active); in the experiment on COLO 205 colon, -56.3% (active); in the experiment on DU-145 prostate it was 3.39% (active); with MALME-3M melanoma, -76.1% (active); with MDA-MB-231 breast it was -63.8% (active). Moreover, the growth in the experiment on RXF 393 renal was -98.7% (active); in the experiment on SF-268 CNS, 0.14% (active); with SF-295 CNS, 37.8%; with SF-539 CNS it was -100% (active); in the experiment with UACC-257 melanoma, -29.3% (active).
With `COc1ccc(OC)c(/C=N/NC(=O)c2ccc3nc(-c4ccc(Cl)cc4)[nH]c3c2)c1`, the growth in the experiment on NCI-H23 lung is 66.1%; with NCI-H226 lung, 64.3%; in the experiment with NCI-H322M lung, 71.1%; in the experiment on HOP-62 NSCLC it was 81.6%; with NCI-H460 lung, 82.5%; in the experiment on HOP-92 NSCLC, 63.4%. Moreover, the growth was 91.2% in the experiment on A549/ATCC NSCLC; 73.4% with 786-0 renal; 81.7% in the experiment with COLO 205 colon; 48% in the experiment on DU-145 prostate; 47.1% with K-562 leukemia; 81.6% in the experiment with MALME-3M melanoma. Besides, the growth in the experiment with MDA-MB-231 breast is 10.3%; in the experiment on RXF 393 renal it was 3.46% (active); in the experiment with SF-268 CNS, 57%; in the experiment on SF-295 CNS, 48.1%; in the experiment with SF-539 CNS, 54.7%; in the experiment on UACC-257 melanoma, 114%. For the same molecule, the growth in the experiment on M14 melanoma is 69.1%.
Consider `Cc1ccc(C(C)C)cc1NC(=O)c1ccccc1N(C)C`, for which the growth with NCI-H23 lung is 82.4%; with NCI-H226 lung, 99.3%; in the experiment on NCI-H322M lung it was 82.7%; in the experiment on HOP-62 NSCLC, 97.1%; with NCI-H460 lung it was 102%; in the experiment on HOP-92 NSCLC it was 73.8%. The growth in the experiment on A549/ATCC NSCLC was 82.2%; in the experiment on 786-0 renal it was 81.7%; with COLO 205 colon it was 105%; with DU-145 prostate, 97.4%; in the experiment on MALME-3M melanoma it was 88.3%; in the experiment with MDA-MB-231 breast it was 91.1%. Further, the growth in the experiment on RXF 393 renal was 85.2%; in the experiment with SF-268 CNS it was 95.8%; in the experiment with SF-295 CNS, 83.8%; with SF-539 CNS, 96.9%; with UACC-257 melanoma it was 86.5%; in the experiment with M14 melanoma, 93.9%.
As to `CNC(=O)c1cc(-c2ccc(NC(=O)Nc3ccc(C)cc3)cc2)nc2cccnc12`, the growth is 101% in the experiment with NCI-H23 lung; 61.4% with NCI-H226 lung; 96.6% in the experiment on NCI-H322M lung; 90.6% with HOP-62 NSCLC; 105% with NCI-H460 lung; 64.6% in the experiment on HOP-92 NSCLC. In addition, the growth in the experiment on NCI-H522 lung is 87.5%; in the experiment on A549/ATCC NSCLC, 98.1%; in the experiment with 786-0 renal, 104%; in the experiment on DU-145 prostate, 109%; in the experiment with MALME-3M melanoma it was 109%; in the experiment with MDA-MB-231 breast it was 93.3%. Moreover, the growth with RXF 393 renal is 100%; in the experiment on SF-268 CNS, 104%; with SF-295 CNS, 95.6%; in the experiment on SF-539 CNS, 99%; in the experiment with UACC-257 melanoma it was 123%.
For the molecule `Nc1nc(-c2ccccc2)cs1`, the growth in the experiment on NCI-H23 lung is 42%; with NCI-H226 lung, 63.4%; in the experiment on NCI-H322M lung, 99.4%; in the experiment with HOP-62 NSCLC it was 52%; in the experiment with NCI-H460 lung, 73.2%; with HOP-92 NSCLC, 60.9%. For the same molecule, the growth in the experiment on A549/ATCC NSCLC is 55.7%; with 786-0 renal, 93.7%; in the experiment on COLO 205 colon, 108%; in the experiment on DU-145 prostate it was 66.7%; in the experiment with K-562 leukemia, 28.2%; with MALME-3M melanoma it was 74.4%. Also, the growth in the experiment on MDA-MB-231 breast is 61.8%; in the experiment with SF-268 CNS, 48.3%; with SF-295 CNS, 37.7%; with SF-539 CNS, 53.4%; in the experiment with UACC-257 melanoma, 81.9%; in the experiment with M14 melanoma it was 72.2%.
`Cc1ccc2nc3c(nc2c1)c1cc(I)ccc1n3CCN(C)C`: the growth was 17.8% with NCI-H23 lung; 39.9% in the experiment with NCI-H226 lung; 20% with NCI-H322M lung; 31.3% in the experiment on HOP-62 NSCLC; -2.92% (active) with NCI-H460 lung; 37.2% with HOP-92 NSCLC. Also, the growth was 13.5% with A549/ATCC NSCLC; 23.6% in the experiment on 786-0 renal; -55.8% (active) with COLO 205 colon; 13% in the experiment with DU-145 prostate; 4.47% (active) with K-562 leukemia; 9.73% (active) in the experiment on MALME-3M melanoma. For the same molecule, the growth in the experiment with MDA-MB-231 breast is 14.8%; with RXF 393 renal, 29.8%; in the experiment with SF-268 CNS, 45.4%; in the experiment with SF-295 CNS, 17.3%; in the experiment with SF-539 CNS, 26.4%; in the experiment with UACC-257 melanoma, 41.9%. Further, the growth in the experiment on M14 melanoma was 16.3%.
`Cc1cc(=O)oc2cc(OCCCCOc3ccc(/C=C/C(=O)Nc4ccc(F)c(Cl)c4)cc3)ccc12`: the growth in the experiment on NCI-H23 lung is 87%; in the experiment on NCI-H226 lung, 95.9%; with NCI-H322M lung it was 93.4%; in the experiment with HOP-62 NSCLC, 108%; in the experiment with NCI-H460 lung, 86.7%; with HOP-92 NSCLC it was 115%. Besides, the growth in the experiment with A549/ATCC NSCLC is 79.7%; with 786-0 renal, 94.9%; in the experiment on DU-145 prostate it was 89.1%; with K-562 leukemia it was 88%; in the experiment with MALME-3M melanoma, 71%; with MDA-MB-231 breast, 97.1%. The growth was 111% in the experiment on SF-268 CNS; 101% in the experiment with SF-295 CNS; 89.3% with SF-539 CNS; 97.8% in the experiment on UACC-257 melanoma; 95.9% in the experiment on M14 melanoma.
Take `CN1CCCN(Cc2ccc(C(=O)Nc3cccc(Nc4ccc5cc(O)ccc5n4)c3)cc2C(F)(F)F)CC1`: the growth was 68.8% in the experiment on NCI-H23 lung; 103% in the experiment on NCI-H226 lung; 89.1% with NCI-H322M lung; 95.9% with HOP-62 NSCLC; 27.7% in the experiment on NCI-H460 lung; 53.3% with HOP-92 NSCLC. Moreover, the growth is 64.7% in the experiment on A549/ATCC NSCLC; 8.41% (active) in the experiment with 786-0 renal; 63.2% with COLO 205 colon; 73.7% in the experiment on DU-145 prostate; 14.8% with K-562 leukemia; 51% in the experiment with MALME-3M melanoma. For the same molecule, the growth in the experiment with MDA-MB-231 breast was 34.9%; with RXF 393 renal, 60.8%; with SF-268 CNS it was 62.5%; with SF-295 CNS, -68.5% (active); with SF-539 CNS, 41.8%; in the experiment with UACC-257 melanoma, 59.8%. Moreover, the growth in the experiment with M14 melanoma was 47.2%.
Take `COc1ccc2c3nc4cc(C)c(C)cc4nc3n(CCN(C)C)c2c1`: the growth in the experiment on NCI-H23 lung was 8.28% (active); in the experiment on NCI-H226 lung it was 12.1%; in the experiment with NCI-H322M lung, 0.682% (active); with HOP-62 NSCLC it was 8.8% (active); in the experiment on NCI-H460 lung, -50.6% (active); in the experiment on HOP-92 NSCLC it was 27.1%. Besides, the growth in the experiment on A549/ATCC NSCLC was -59.8% (active); in the experiment with 786-0 renal, -42.7% (active); with COLO 205 colon it was 62.5%; in the experiment with DU-145 prostate, -3.48% (active); in the experiment on K-562 leukemia, 3.09% (active); in the experiment on MALME-3M melanoma, -86% (active). The growth with MDA-MB-231 breast is -10% (active); with RXF 393 renal, -25.5% (active); in the experiment with SF-268 CNS, 27.8%; in the experiment with SF-295 CNS it was -59.4% (active); in the experiment with SF-539 CNS, -88.1% (active); in the experiment with UACC-257 melanoma, 10.5%. Further, the growth in the experiment with M14 melanoma was -73.5% (active).
`O=C(NO)c1ccc(CNC(=O)[C@H]2Cc3c([nH]c4ccccc34)[C@H](c3ccc(Cl)cc3)N2)cc1`: the growth in the experiment with NCI-H23 lung was -50.8% (active); in the experiment with NCI-H226 lung it was 28.2%; in the experiment on NCI-H322M lung, 28.5%; in the experiment on HOP-62 NSCLC it was 2.45% (active); with NCI-H460 lung, 10.3%; in the experiment with HOP-92 NSCLC, -17.1% (active). The growth with A549/ATCC NSCLC was 24.5%; with 786-0 renal, 22.6%; with COLO 205 colon, -82.7% (active); in the experiment on DU-145 prostate it was 10.7%; in the experiment with K-562 leukemia it was 9.83% (active); with MALME-3M melanoma, 6.92% (active). The growth in the experiment on MDA-MB-231 breast was -11.1% (active); in the experiment with SF-268 CNS, 22.6%; in the experiment on SF-295 CNS, -17.4% (active); in the experiment with SF-539 CNS, 2.84% (active); in the experiment on UACC-257 melanoma, 15.1%; in the experiment on M14 melanoma it was 23%.
